The text below walks through data of PubChem BioAssay.

Active and inactive are the calls of the source.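 Rule for the calls, unless noted: active = normalized viability below 100% at a tested concentration; inactive = the rest.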

Assay [1] in a line: Wnt pathway potentiators raising nuclear beta-catenin – imaging, WNT3A-conditioned medium, mouse C2C12, NPC library, primary screen (AID 1117326; in the data active = nuclear beta-catenin stimulation mostly above about 4.2%, no sharp cut-off; inactive = mostly below about 10%). The note with it: stronger effect = higher value.
The nature of assay [2]: stimulators of insulin release from INS-1E, primary screen, cell-based, 5 mM glucose, NPC library (AID 1117329;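 active = compound raises insulin release from rat beta cells at 5 mM glucose, no numeric limit stated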). The conditions noted are these: rat INS-1E insulin secretion, at 10 µM, stronger effect = higher value.
A short description of assay [3]: growth inhibition of GSK3B-pretreated HCT116 cells – cell-based, CellTiter-Glo, 0.2 to 20 µM (AID 1117336;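 active = compounds lowering colon cancer cell viability after pretreatment blocking the GSK3B kinase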). The note with it: HCT116 viability after GSK3B inhibitor, at 20 µM, stronger effect = higher value.
Assay [4] in a line: inhibition of endothelial tube formation, primary screen, imaging, VEGF stimulated, CD31 staining, tube area, NPC library (AID 1117340;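 active = compound that reduces growth-factor-driven endothelial tube area in a mixed cell culture, no cutoff stated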). The conditions noted are these: VEGF-stimulated ADSC/ECFC co-culture, at 10 µM, stronger effect = higher value.
Assay [5] can be described thus: GLP1 release stimulators, primary, NCI-H716, NPC library (AID 1117341;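 active = compound raises GLP1 secretion from the human gut endocrine cells, with no numeric limit stated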). The conditions noted are these: NCI-H716 cells, at 10 µM, stronger effect = higher value.
The nature of assay [6]: HCT116 colon cancer cell growth inhibition, primary screen, CellTiter-Glo luminescence, NPC library (AID 1117342;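 active = compounds that lower survival of HCT116 colon cancer cells in the luminescence readout, no numeric limit stated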). The note with it: at 20 µM (top of the series). Background: Cellular ATP, detected with luciferase, serves as a proxy for viable cell number.
Assay [7] is described as follows: reduced SW480 viability measured with CellTiter-Glo, NPC library, primary (AID 1117343;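 active = compounds that lower viability of the colon cancer cells in the luminescence readout, with no numeric limit stated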). The note with it: CellTiter-Glo luminescence; at 20 µM (top of the series) unless noted.
Assay [8] in a line: NPC library primary testing for decreased DLD-1 cell viability via CellTiter-Glo (AID 1117346;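 active = compounds that lower survival of DLD-1 colon cancer cells in the luminescence readout, no cutoff given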). The note with it: DLD-1 viability, CellTiter-Glo luminescence; at 20 µM (top of the series).
Assay [9] has as its target NAD(+) hydrolase SARM1 (Homo sapiens) (UniProt Q6SZW1). Description: blocking NAD cleavage by SARM1 SAM-TIR – cell lysate, NAD-Glo luminescence (AID 1508614;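 active = compound whose remaining NAD level is above about 45 nM, limit read from the data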;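 note: higher remaining NAD means stronger inhibition of SARM1 NADase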). The conditions noted are these: SAM-TIR HEK293T lysate NADase, at 1 µM, stronger effect = higher value.
Assay [10] is described as follows: drug combination growth inhibition, ovarian cancer – cell-based, oncology-focused library, rucaparib conditional, profiling panel (AID 1508598). The note with it: patient-derived ovarian cancer cells, CellTiter-Glo viability, 144 h, stronger effect = lower value.

Sequence of NAD(+) hydrolase SARM1 (Homo sapiens) (Q6SZW1 whole entry, looked up): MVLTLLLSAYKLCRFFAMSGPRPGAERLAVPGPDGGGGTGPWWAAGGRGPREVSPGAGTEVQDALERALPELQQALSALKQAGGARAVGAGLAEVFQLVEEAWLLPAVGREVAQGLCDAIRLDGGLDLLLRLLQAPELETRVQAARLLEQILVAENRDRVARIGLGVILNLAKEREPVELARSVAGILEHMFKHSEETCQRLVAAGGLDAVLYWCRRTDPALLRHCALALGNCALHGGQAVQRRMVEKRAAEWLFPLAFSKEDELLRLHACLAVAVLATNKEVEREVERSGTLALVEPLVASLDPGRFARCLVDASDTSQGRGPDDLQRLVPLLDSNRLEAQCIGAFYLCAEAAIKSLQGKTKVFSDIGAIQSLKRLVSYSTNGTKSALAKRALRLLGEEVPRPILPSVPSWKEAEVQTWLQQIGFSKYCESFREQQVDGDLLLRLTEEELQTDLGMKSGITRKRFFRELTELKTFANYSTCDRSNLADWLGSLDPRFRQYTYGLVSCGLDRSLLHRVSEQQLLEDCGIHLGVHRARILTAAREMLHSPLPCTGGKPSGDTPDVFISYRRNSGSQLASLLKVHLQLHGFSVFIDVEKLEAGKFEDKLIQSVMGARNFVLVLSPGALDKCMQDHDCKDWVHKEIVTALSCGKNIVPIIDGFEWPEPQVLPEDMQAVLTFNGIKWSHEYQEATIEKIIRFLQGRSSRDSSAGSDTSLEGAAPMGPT

On to `Cc1ncc([N+](=O)[O-])n1C`, for which the nuclear beta-catenin stimulation was 1.7% (inactive) in [1] (at 10 µM) and 22.2% in [1] (stimulation, at 2 µM). Further, the insulin secretion stimulation in [2] is 4.1% (inactive). Also, in assay [3], the viability decrease was 38.9% (inactive). The tube area decrease in assay [4] is -11.6% (inactive). Further, in [5], the GLP1 secretion stimulation is -0.5% (inactive). The inhibition of viability in assay [6] is -2.3% (inactive). Further, the viability decrease (inhibition) in assay [7] was -12.5% (inactive); in [8] it was -4.4% (inactive). In addition, in [9], the remaining NAD was 10 nM (inactive).
The term viability denotes a read-out of living cells in per cent, often relative to untreated cells. With `O=c1[nH]c(=O)n([C@H]2CCCO2)cc1F`, the nuclear beta-catenin stimulation in assay [1] (at 10 µM) was 0.6% (inactive); in [1] (stimulation, at 2 µM), 0.4%. Also, the insulin secretion stimulation in [2] is -1.4% (inactive). For the same compound, the viability decrease in assay [3] is 6% (inactive). In assay [4], the tube area decrease is 3.6% (inactive). Besides, in assay [5], the GLP1 secretion stimulation is -1.7% (inactive). Moreover, the inhibition of viability in assay [6] was 16% (inactive). Further, the viability decrease (inhibition) in assay [7] was 13.4% (inactive); in [8], 11.5% (inactive). For the same compound, the viability in assay [10] (at 0.000305 µM, OCI-C5x cells, with rucaparib 10 µM, 100% = cells with rucaparib alone) is 106% (inactive); in assay [10] (at 0.000305 µM, OCI-C5x cells, without rucaparib) it was 122% (inactive); in [10] (at 0.000305 µM, OCI-P5x cells, with rucaparib 20 µM, 100% = cells with rucaparib alone), 115% (inactive); in assay [10] (at 0.000305 µM, OCI-P5x cells, without rucaparib), 110% (inactive); in assay [10] (at 0.00122 µM, OCI-C5x cells, with rucaparib 10 µM, 100% = cells with rucaparib alone), 119% (inactive); in [10] (at 0.00122 µM, OCI-C5x cells, without rucaparib), 122% (inactive). The viability in assay [10] (at 0.00122 µM, OCI-P5x cells, with rucaparib 20 µM, 100% = cells with rucaparib alone) is 106% (inactive); in assay [10] (at 0.00122 µM, OCI-P5x cells, without rucaparib), 107% (inactive); in [10] (at 0.00488 µM, OCI-C5x cells, with rucaparib 10 µM, 100% = cells with rucaparib alone) it was 103% (inactive); in assay [10] (at 0.00488 µM, OCI-C5x cells, without rucaparib) it was 127% (inactive); in [10] (at 0.00488 µM, OCI-P5x cells, with rucaparib 20 µM, 100% = cells with rucaparib alone), 96% (active); in [10] (at 0.00488 µM, OCI-P5x cells, without rucaparib), 106% (inactive). Moreover, the viability in assay [10] (at 0.0195 µM, OCI-C5x cells, with rucaparib 10 µM, 100% = cells with rucaparib alone) was 107% (inactive); in assay [10] (at 0.0195 µM, OCI-C5x cells, without rucaparib) it was 121% (inactive); in assay [10] (at 0.0195 µM, OCI-P5x cells, with rucaparib 20 µM, 100% = cells with rucaparib alone), 94.8% (active); in assay [10] (at 0.0195 µM, OCI-P5x cells, without rucaparib) it was 99.2% (active); in [10] (at 0.0781 µM, OCI-C5x cells, with rucaparib 10 µM, 100% = cells with rucaparib alone) it was 104% (inactive); in assay [10] (at 0.0781 µM, OCI-C5x cells, without rucaparib), 112% (inactive). Also, the viability was 106% (inactive) in assay [10] (at 0.0781 µM, OCI-P5x cells, with rucaparib 20 µM, 100% = cells with rucaparib alone); 107% (inactive) in assay [10] (at 0.0781 µM, OCI-P5x cells, without rucaparib); 31.7% (active) in [10] (at 0.313 µM, OCI-C5x cells, with rucaparib 10 µM, 100% = cells with rucaparib alone); 24.1% (active) in assay [10] (at 0.313 µM, OCI-C5x cells, without rucaparib); 47.7% (active) in assay [10] (at 0.313 µM, OCI-P5x cells, with rucaparib 20 µM, 100% = cells with rucaparib alone); 16.2% (active) in [10] (at 0.313 µM, OCI-P5x cells, without rucaparib). In addition, the viability in assay [10] (at 1.25 µM, OCI-C5x cells, with rucaparib 10 µM, 100% = cells with rucaparib alone) is 110% (inactive); in assay [10] (at 1.25 µM, OCI-C5x cells, without rucaparib), 115% (inactive); in [10] (at 1.25 µM, OCI-P5x cells, with rucaparib 20 µM, 100% = cells with rucaparib alone), 97.8% (active); in assay [10] (at 1.25 µM, OCI-P5x cells, without rucaparib) it was 97.2% (active); in [10] (at 5 µM, OCI-C5x cells, with rucaparib 10 µM, 100% = cells with rucaparib alone), 133% (inactive); in [10] (at 5 µM, OCI-C5x cells, without rucaparib), 111% (inactive). Moreover, the viability in assay [10] (at 5 µM, OCI-P5x cells, with rucaparib 20 µM, 100% = cells with rucaparib alone) is 87.8% (active); in assay [10] (at 5 µM, OCI-P5x cells, without rucaparib) it was 94.3% (active).
In the case of `CCOc1ccccc1C(N)=O`, the nuclear beta-catenin stimulation was 0.9% (inactive) in [1] (at 10 µM) and 1.6% in [1] (stimulation, at 2 µM). Moreover, the insulin secretion stimulation in assay [2] was -1.8% (inactive). Besides, the viability decrease in [3] was -5.85% (inactive). Further, in assay [4], the tube area decrease is -6.8% (inactive). Further, the GLP1 secretion stimulation in [5] is 1.9% (inactive). In assay [6], the inhibition of viability was 22.9% (inactive). Moreover, the viability decrease (inhibition) in assay [7] was 31.4% (inactive); in [8], -1.45% (inactive). Moreover, in assay [9], the remaining NAD is 10 nM (inactive).
